# In PubChem BioAssay (EPA / NIEHS):
# Results filed as inconclusive are left out. Activity calls are given as the source filed them. The calls were made as follows, unless noted: active = hit-call score of the fitted dose curve at least 0.9, where 1 is the maximum; inactive = score below 0.9.
# Columns and labels:
# [1] = biological target: Glucocorticoid receptor (Homo sapiens) (UniProt P04150); assay: ATG_GR_TRANS: Attagene TRANS-FACTORIAL HepG2 Assay for human Glucocorticoid Receptor (GR) (AID 2282978; active = hit-call score of the fitted dose curve at least 0.9, where 1 is the maximum;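 also: activators score as hits since higher reporter transcript over DMSO is fitted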); details: HepG2 Attagene TRANS GR reporter, mRNA transcription
# How it was run: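 Transiently transfected HepG2 cells express chimeric NR-GAL4 proteins acting on GAL4-UAS reporter units. Compounds are applied for 24 h. mRNA induction over DMSO is measured by capillary electrophoresis.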
# [2] = biological target: Hepatocyte nuclear factor 4-alpha (Homo sapiens) (UniProt P41235); assay: ATG_HNF4a_TRANS: Attagene TRANS-FACTORIAL HepG2 Assay for human Hepatocyte Nuclear Factor 4 alpha (HNF4a) (AID 2282982; active = hit-call score of the fitted dose curve at least 0.9, where 1 is the maximum); details: HepG2 HNF4a transactivation reporter, mRNA readout
# How it was run: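 Readout is fluorescent reporter-transcript fragments resolved by capillary electrophoresis after RT-PCR from HepG2 cells dosed for 24 h. Cells carried transfected GAL4-UAS reporter constructs measuring exogenous NR-GAL4 chimera activity; DMSO served as baseline.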
# [3] = biological target: Nuclear receptor subfamily 4 group A member 2 (Homo sapiens) (UniProt P43354); assay: ATG_NURR1_TRANS: Attagene TRANS-FACTORIAL HepG2 Assay for human Nuclear Receptor Related Protein 1 (NURR1) (AID 2282985; active = hit-call score of the fitted dose curve at least 0.9, where 1 is the maximum); details: HepG2 Attagene TRANS reporter, mRNA readout
# How it was run: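 Transient transfection of HepG2, human liver cells, with multiple GAL4-UAS reporter transcription units. Cells dosed 24 h, RNA isolated, reverse-transcribed, PCR-amplified, FAM-labelled, HpaI-digested, sized by capillary electrophoresis. DMSO served as negative control.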
# [4] = biological target: Transcriptional activator Myb (Homo sapiens) (UniProt P10242); assay: ATG_Myb_CIS: Attagene CIS-FACTORIAL HepG2 Assay for human Myeloblastosis (Myb) Proto-Oncogene Transcription Factor (AID 2282986); details: HepG2 Attagene CIS-FACTORIAL Myb reporter transcription; actives raise or lower the signal
# How it was run: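 Using HepG2 liver cells bearing transiently transfected cis-promoter reporter constructs, the assay measures induction or loss of reporter mRNA after 24 hours of dosing. Detection used fluorescently labeled RT-PCR products separated by capillary electrophoresis.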
# [5] = biological target: Nuclear respiratory factor 1 (Homo sapiens) (UniProt Q16656); assay: ATG_NRF1_CIS: Attagene CIS-FACTORIAL HepG2 Assay for human Nuclear Respiratory Factor 1 (NRF1) Orphan Gene (AID 2282987); details: HepG2 NRF1 cis-element reporter, Attagene multiplex; actives raise or lower the signal
# How it was run: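 Reporter mRNA induction or loss in HepG2 cells after 24 h dosing; cis-regulated reporter constructs report endogenous transcription-factor activity. Quantified by RT-PCR/capillary electrophoresis fluorescence, DMSO-referenced.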
# [6] = ATG_NFI_CIS: Attagene CIS-FACTORIAL HepG2 Assay for human Nuclear Factor I (NFI) (AID 2282989); details: HepG2 cis-regulatory reporter, NFI response element transcription; actives raise or lower the signal
# How it was run: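 Endogenous TF activity in HepG2 cells transiently transfected with cis-element-driven multiplexed reporter units, read 24 h after dosing. Reporter mRNA quantified by RT-PCR, 6-FAM labelling, HpaI digestion and capillary electrophoresis; bidirectional fit versus DMSO.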
# [7] = biological target: Myc proto-oncogene protein (Homo sapiens) (UniProt P01106); assay: ATG_Myc_CIS: Attagene CIS-FACTORIAL HepG2 Assay for human Myelocytomatosis (Myc) Proto-Oncogene Transcription Factor (AID 2282990); details: HepG2, Attagene cis-reporter transcription factor activity; actives raise or lower the signal
# How it was run: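 HepG2, transient MRTU transfection (cis promoters, endogenous TFs); 24 h dosing; TriZol RNA → oligo(dT) RT → PCR → 6-FAM primer extension → HpaI cut → CE. Bidirectional fit vs DMSO.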
# [8] = ATG_NF_kB_CIS: Attagene CIS-FACTORIAL HepG2 Assay for human Nuclear Factor Kappa B (NF-kB) (AID 2282991); details: HepG2 Attagene cis-factorial NF-kB reporter mRNA; actives raise or lower the signal
# How it was run: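 DMSO served as negative control and baseline for bidirectional curve fitting. Transiently transfected HepG2 cells were dosed for 24 h, then reporter transcripts were measured by RT-PCR with capillary electrophoresis detection.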
# [9] = ATG_NRF2_ARE_CIS: Attagene CIS-FACTORIAL HepG2 Assay for human Nuclear Factor Erythroid 2 Related Factor 2 (NFR2) response to Antioxidant Response Elements (ARE) (AID 2282992); details: HepG2 Attagene ARE/NRF2 reporter, transcription factor activity; actives raise or lower the signal;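 as to AC50: reporter mRNA level measured by RT-PCR and capillary electrophoresis fluorescence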
# How it was run: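 HepG2 cells transiently transfected with multiplexed cis-regulated reporter transcription units measure endogenous transcription factor activity. Reporter mRNA at 24 h is quantified by RT-PCR, fluorescent labelling and capillary electrophoresis, with bidirectional fitting relative to DMSO.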
# [10] = ATG_Oct_MLP_CIS: Attagene CIS-FACTORIAL HepG2 Assay for human Octamer-Binding Transcription Factor (Oct) (AID 2282993); details: HepG2 Attagene cis-factorial Oct reporter, mRNA; actives raise or lower the signal
# How it was run: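 HepG2 cells transiently transfected with cis-element-driven reporter transcription units (endogenous TF activity); 24 h compound exposure. Reporter mRNA quantified by RT-PCR, 6-FAM labelling, HpaI digestion and capillary electrophoresis; bidirectional fit versus DMSO baseline.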
# [11] = BSK_3C_TissueFactor: BioMAP Diversity Plus: 3C Assay for Tissue Factor Biomarker Activity (AID 2282997); details: BioMAP 3C HUVEC, tissue factor biomarker readout; actives raise or lower the signal
# How it was run: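 Endothelial monolayers (human umbilical vein, primary) are dosed, incubated 24 h, and assayed for Tissue Factor by ELISA; DMSO serves as negative control for bidirectional fitting.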
# [12] = BSK_3C_uPAR: BioMAP Diversity Plus: 3C Assay for Urokinase-type plasminogen activator receptor (uPAR) Biomarker Activity (AID 2282998); details: BioMAP 3C HUVEC, uPAR biomarker ELISA; actives raise or lower the signal
# How it was run: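 Primary human umbilical vein endothelial cells, 3C system; surface uPAR measured by ELISA 24 h after dosing. Cytotoxicity via SRB total protein in parallel cultures; bidirectional fit against DMSO.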
# [13] = BSK_3C_VCAM1: BioMAP Diversity Plus: 3C Assay for Vascular cell adhesion molecule 1 (VCAM1) Biomarker Activity (AID 2282999); details: BioMAP 3C HUVEC, VCAM1 ELISA, cytokine-stimulated; actives raise or lower the signal
# How it was run: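 Endothelial cells from human umbilical vein are treated with test chemical. At 24 h, VCAM-1 is measured by ELISA, and responses in either direction are fitted relative to DMSO.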
# [14] = BSK_4H_Eotaxin3: BioMAP Diversity Plus: 4H Assay for Eotaxin 3 Biomarker Activity (AID 2283000); details: primary human endothelial cells (HUVEC); actives raise or lower the signal;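 as to outcome: CCL26 protein level quantified by ELISA in parallel with SRB cytotoxicity check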
# How it was run: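 ELISA quantitation of CCL26 (Eotaxin-3) protein from chemically dosed human vascular endothelial cells at 24 h; increases and decreases both scored relative to DMSO-treated baseline.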
# [15] = biological target: Bile acid receptor (Homo sapiens) (UniProt Q96RI1); assay: ATG_FXR_TRANS: Attagene TRANS-FACTORIAL HepG2 Assay for Farnesoid X Receptor (FXR) (AID 2282979; active = hit-call score of the fitted dose curve at least 0.9, where 1 is the maximum;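 also: hits raise reporter mRNA above DMSO so AC50 marks FXR activation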); details: HepG2 Attagene TRANS FXR-GAL4 reporter transcription
# How it was run: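 After 24 h chemical treatment of transfected HepG2 cells, GAL4-UAS reporter transcripts driven by an exogenous FXR-GAL4 fusion were measured by RT-PCR and capillary electrophoresis. Increases over DMSO were fitted.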
# [16] = ATG_M_32_TRANS: Attagene TRANS-FACTORIAL HepG2 Assay for M32 Transcription Factor (Internal Marker) (AID 2282984; active = hit-call score of the fitted dose curve at least 0.9, where 1 is the maximum;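 also: transcript level of a background control reporter unit measured by RT-PCR and capillary electrophoresis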); details: HepG2 Attagene TRANS M32 internal marker reporter
# How it was run: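 Measures reporter mRNA induction in human HepG2 liver cells after 24 h chemical treatment. Transcripts from transiently transfected GAL4-UAS reporter units are amplified, fluorescently labelled and sized by capillary electrophoresis; gain of signal relative to DMSO.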
# [17] = biological target: human Peroxisome Proliferator-activated Receptor alpha (PPARa), PPARA (gene 5465) (UniProt Q07869); assay: ATG_PPARa_TRANS: Attagene TRANS-FACTORIAL HepG2 Assay for human Peroxisome Proliferator-activated Receptor alpha (PPARa) (AID 2283001; active = hit-call score of the fitted dose curve at least 0.9, where 1 is the maximum)
# How it was run: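 Read-out is fluorescence of reporter cDNA fragments resolved by capillary electrophoresis after RT-PCR. Human HepG2 liver cells carried transfected PPARa-Gal4 chimera and GAL4-UAS reporter units, treated 24 h; activity scored as increase over DMSO.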
# [18] = biological target: Cellular tumor antigen p53 (Homo sapiens) (UniProt P04637); assay: ATG_p53_CIS: Attagene CIS-FACTORIAL HepG2 Assay for human p53 Transcription Factor (AID 2282994); details: HepG2 p53 cis-element reporter, Attagene mRNA; actives raise or lower the signal
# How it was run: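 HepG2 cells transiently transfected with multiplexed cis-regulated reporter transcription units read endogenous TF activity. After 24 h compound exposure, reporter mRNA was quantified by RT-PCR, fluorescent labelling, HpaI digestion and capillary electrophoresis; bidirectional fits versus DMSO baseline.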
# [19] = biological target: Oxysterols receptor LXR-beta (Homo sapiens) (UniProt P55055); assay: ATG_LXRb_TRANS: Attagene TRANS-FACTORIAL HepG2 Assay for human Liver X Receptor beta (LXRb) (AID 2282981; active = hit-call score of the fitted dose curve at least 0.9, where 1 is the maximum); details: HepG2 Attagene TRANS GAL4-LXRb reporter, mRNA
# How it was run: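 Transient transfection HepG2 (multiplexed RTUs, GAL4-UAS); NR-Gal4 chimera; 24 h exposure; RNA → RT-PCR → 6-FAM primer extension → HpaI → CE; increase vs DMSO.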
# Chain of Nuclear receptor subfamily 4 group A member 2 (Homo sapiens) (P43354 whole entry, looked up, the tested form may be a part): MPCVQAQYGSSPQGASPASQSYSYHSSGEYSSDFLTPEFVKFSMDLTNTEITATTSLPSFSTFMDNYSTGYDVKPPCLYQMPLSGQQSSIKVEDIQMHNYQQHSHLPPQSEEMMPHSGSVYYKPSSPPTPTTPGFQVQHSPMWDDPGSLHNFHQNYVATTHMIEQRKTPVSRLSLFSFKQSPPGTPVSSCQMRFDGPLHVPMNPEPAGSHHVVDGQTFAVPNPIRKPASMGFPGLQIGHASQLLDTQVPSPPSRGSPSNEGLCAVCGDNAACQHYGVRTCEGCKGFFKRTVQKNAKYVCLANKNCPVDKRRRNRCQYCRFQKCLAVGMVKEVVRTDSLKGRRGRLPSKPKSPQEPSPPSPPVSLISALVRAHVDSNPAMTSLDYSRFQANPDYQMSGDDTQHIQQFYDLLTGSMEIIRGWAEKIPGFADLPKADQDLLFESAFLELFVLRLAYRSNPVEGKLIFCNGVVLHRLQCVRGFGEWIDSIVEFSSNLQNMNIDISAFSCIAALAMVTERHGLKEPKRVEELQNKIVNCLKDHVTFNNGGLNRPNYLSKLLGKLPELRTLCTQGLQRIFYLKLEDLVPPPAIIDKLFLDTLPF
# Chain of Nuclear respiratory factor 1 (Homo sapiens) (Q16656 whole entry, looked up): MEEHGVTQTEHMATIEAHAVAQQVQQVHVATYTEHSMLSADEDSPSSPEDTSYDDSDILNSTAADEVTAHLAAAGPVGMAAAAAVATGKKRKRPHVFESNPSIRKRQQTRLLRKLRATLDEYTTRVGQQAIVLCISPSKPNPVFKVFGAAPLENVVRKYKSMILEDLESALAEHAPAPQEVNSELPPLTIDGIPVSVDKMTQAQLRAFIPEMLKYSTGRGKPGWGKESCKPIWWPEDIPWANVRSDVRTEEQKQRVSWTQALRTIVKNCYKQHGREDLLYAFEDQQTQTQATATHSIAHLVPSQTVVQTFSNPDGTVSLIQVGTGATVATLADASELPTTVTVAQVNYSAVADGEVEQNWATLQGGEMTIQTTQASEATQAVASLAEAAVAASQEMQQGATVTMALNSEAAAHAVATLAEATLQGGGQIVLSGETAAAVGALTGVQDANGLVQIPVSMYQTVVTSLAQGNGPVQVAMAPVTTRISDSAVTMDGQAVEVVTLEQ
# Chain of Bile acid receptor (Homo sapiens) (Q96RI1 whole entry, looked up, the tested form may be a part): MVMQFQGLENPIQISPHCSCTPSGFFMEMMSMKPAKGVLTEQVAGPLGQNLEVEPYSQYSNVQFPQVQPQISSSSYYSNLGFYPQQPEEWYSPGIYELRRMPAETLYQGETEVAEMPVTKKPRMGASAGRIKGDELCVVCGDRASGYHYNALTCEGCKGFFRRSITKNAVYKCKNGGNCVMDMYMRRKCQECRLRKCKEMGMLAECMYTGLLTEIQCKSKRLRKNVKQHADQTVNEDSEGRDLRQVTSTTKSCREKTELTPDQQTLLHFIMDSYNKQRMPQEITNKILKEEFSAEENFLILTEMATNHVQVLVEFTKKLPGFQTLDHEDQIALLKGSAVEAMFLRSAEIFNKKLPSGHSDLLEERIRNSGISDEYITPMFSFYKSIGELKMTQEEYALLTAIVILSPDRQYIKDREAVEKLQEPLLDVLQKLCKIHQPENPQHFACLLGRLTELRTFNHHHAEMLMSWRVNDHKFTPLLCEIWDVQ
# Chain of Transcriptional activator Myb (Homo sapiens) (P10242 whole entry, looked up): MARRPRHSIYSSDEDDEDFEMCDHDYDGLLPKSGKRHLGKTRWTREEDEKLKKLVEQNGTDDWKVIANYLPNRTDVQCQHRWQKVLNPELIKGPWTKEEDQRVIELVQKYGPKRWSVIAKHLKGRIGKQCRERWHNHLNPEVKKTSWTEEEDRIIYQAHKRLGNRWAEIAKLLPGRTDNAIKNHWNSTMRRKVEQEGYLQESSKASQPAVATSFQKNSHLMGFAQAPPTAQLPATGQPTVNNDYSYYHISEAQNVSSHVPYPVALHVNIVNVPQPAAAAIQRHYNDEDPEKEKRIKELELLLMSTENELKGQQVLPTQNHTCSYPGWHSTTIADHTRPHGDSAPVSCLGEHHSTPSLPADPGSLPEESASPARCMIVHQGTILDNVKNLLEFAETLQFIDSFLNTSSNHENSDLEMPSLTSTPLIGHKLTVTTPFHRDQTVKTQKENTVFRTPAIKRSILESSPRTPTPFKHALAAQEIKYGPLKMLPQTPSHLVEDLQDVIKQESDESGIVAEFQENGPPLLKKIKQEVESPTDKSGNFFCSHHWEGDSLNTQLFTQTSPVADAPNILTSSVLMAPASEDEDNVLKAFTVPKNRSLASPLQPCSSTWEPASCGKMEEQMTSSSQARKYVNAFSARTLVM
# Chain of Myc proto-oncogene protein (Homo sapiens) (P01106 whole entry, looked up): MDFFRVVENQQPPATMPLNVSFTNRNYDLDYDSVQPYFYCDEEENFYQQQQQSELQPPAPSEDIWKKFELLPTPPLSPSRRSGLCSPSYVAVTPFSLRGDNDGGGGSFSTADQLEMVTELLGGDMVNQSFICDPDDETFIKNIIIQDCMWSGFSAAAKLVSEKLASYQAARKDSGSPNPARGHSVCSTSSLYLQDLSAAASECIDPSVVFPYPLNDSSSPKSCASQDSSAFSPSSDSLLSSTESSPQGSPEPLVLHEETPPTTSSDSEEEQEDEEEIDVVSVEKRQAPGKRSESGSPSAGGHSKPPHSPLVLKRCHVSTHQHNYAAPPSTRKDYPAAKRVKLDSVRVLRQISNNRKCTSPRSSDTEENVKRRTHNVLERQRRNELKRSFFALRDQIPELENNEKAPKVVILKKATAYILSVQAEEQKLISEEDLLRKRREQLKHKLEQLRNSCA
# Chain of human Peroxisome Proliferator-activated Receptor alpha (PPARa), PPARA (gene 5465) (Q07869 whole entry, looked up, the tested form may be a part): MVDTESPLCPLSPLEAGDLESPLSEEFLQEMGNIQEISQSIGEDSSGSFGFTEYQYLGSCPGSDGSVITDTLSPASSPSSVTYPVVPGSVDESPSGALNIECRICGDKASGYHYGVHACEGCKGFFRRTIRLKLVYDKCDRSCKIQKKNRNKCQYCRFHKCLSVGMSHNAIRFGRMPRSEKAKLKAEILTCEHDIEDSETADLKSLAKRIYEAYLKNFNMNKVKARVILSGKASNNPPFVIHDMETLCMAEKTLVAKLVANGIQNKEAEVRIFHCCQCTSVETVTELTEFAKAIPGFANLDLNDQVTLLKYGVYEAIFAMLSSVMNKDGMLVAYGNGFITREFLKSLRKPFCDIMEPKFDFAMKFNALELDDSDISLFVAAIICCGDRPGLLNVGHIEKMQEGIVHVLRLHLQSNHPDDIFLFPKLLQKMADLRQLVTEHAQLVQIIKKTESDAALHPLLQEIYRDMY
# Chain of Glucocorticoid receptor (Homo sapiens) (P04150 whole entry, looked up, the tested form may be a part): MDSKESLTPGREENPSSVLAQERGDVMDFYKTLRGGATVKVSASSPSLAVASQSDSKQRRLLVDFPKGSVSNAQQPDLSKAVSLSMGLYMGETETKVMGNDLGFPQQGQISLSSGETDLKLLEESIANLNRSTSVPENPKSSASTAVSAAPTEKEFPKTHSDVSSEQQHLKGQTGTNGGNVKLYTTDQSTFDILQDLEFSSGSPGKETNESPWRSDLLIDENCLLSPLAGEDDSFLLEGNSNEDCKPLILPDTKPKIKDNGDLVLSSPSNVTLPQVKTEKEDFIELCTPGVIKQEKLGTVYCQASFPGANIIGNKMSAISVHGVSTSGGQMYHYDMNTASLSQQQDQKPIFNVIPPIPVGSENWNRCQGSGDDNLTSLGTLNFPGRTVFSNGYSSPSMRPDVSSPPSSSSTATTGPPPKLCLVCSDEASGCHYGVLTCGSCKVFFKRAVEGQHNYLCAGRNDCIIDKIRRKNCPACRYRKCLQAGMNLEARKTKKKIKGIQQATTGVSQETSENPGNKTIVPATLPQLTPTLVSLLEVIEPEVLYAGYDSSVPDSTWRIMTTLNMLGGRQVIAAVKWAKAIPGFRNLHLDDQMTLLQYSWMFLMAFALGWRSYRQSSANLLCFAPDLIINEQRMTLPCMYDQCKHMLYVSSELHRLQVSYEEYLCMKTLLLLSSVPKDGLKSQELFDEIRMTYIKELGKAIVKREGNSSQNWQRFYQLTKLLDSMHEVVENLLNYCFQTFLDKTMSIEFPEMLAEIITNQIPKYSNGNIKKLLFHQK
# Chain of Hepatocyte nuclear factor 4-alpha (Homo sapiens) (P41235 whole entry, looked up, the tested form may be a part): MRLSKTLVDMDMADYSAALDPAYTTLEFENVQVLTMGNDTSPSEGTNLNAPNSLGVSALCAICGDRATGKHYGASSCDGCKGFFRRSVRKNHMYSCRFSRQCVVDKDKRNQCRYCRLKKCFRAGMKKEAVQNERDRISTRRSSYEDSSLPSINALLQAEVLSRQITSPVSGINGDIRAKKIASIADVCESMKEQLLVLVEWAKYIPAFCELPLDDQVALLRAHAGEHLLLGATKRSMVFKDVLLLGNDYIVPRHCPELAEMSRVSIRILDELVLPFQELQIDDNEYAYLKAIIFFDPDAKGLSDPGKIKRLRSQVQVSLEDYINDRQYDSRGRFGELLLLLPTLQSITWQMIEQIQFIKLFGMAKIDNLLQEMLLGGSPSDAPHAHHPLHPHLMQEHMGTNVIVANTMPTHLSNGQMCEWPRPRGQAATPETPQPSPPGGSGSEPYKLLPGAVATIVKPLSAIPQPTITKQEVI
# Chain of Cellular tumor antigen p53 (Homo sapiens) (P04637 whole entry, looked up): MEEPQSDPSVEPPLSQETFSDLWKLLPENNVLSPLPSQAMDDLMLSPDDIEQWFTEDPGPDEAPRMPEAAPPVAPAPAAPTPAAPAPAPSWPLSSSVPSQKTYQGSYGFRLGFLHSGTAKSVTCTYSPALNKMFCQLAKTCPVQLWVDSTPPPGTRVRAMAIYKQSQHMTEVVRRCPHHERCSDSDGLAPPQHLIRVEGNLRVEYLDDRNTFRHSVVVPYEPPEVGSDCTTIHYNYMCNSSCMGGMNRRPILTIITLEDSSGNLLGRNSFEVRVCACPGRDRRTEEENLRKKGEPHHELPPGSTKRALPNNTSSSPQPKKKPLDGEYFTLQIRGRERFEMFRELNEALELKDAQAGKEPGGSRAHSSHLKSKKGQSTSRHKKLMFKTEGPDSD
smiles,measurement,setting,value
CC1(C)C(=O)NC(=O)N1CO,outcome,[1],inactive
same,outcome,[2],inactive
same,outcome,[3],inactive
same,outcome,[4],inactive
same,outcome,[5],inactive
same,outcome,[6],inactive
same,outcome,[7],inactive
same,outcome,[8],inactive
same,outcome,[9],inactive
same,outcome,[10],inactive
same,outcome,[11],inactive
same,outcome,[12],inactive
same,outcome,[13],inactive
same,outcome,[14],inactive
Cc1c(C)c2c(c(C)c1O)CCC(C)(COc1ccc(CC3SC(=O)NC3=O)cc1)O2 (stereo not drawn),AC50,[15],17.4 µM (active)
same,outcome,[16],inactive
same,outcome,[3],inactive
same,outcome,[4],inactive
same,outcome,[5],inactive
same,outcome,[6],inactive
same,outcome,[7],inactive
same,outcome,[8],inactive
same,AC50,[9],11 µM (active)
same,outcome,[10],inactive
same,AC50,[11],33.5 µM (active)
same,AC50,[12],23.8 µM (active)
same,AC50,[13],35 µM (active)
same,AC50,[14],30.2 µM (active)
same,outcome,[17],inactive
Cc1ccc(C(C)(C)C)c(O)c1,outcome,[15],inactive
same,outcome,[4],inactive
same,outcome,[5],inactive
same,AC50,[6],141 µM (active)
same,AC50,[7],100 µM (active)
same,AC50,[8],164 µM (active)
same,AC50,[9],65.3 µM (active)
same,AC50,[10],144 µM (active)
same,AC50,[11],27.6 µM (active)
same,AC50,[12],32.6 µM (active)
same,AC50,[13],34.6 µM (active)
same,outcome,[14],inactive
Oc1ccccc1O,outcome,[1],inactive
same,outcome,[16],inactive
same,outcome,[3],inactive
same,outcome,[4],inactive
same,outcome,[5],inactive
same,outcome,[6],inactive
same,outcome,[7],inactive
same,AC50,[9],13.1 µM (active)
same,AC50,[10],31.1 µM (active)
same,AC50,[11],2.96 µM (active)
same,outcome,[12],inactive
same,AC50,[13],2.17 µM (active)
same,outcome,[14],inactive
same,outcome,[17],inactive
O=C1c2c(O)cccc2Cc2cccc(O)c21,outcome,[1],inactive
same,outcome,[3],inactive
same,outcome,[4],inactive
same,outcome,[5],inactive
same,outcome,[6],inactive
same,outcome,[7],inactive
same,outcome,[9],inactive
same,outcome,[10],inactive
same,outcome,[18],inactive
same,AC50,[11],5.39 µM (active)
same,outcome,[12],inactive
same,outcome,[13],inactive
same,outcome,[14],inactive
same,outcome,[17],inactive
CC(C)COC(=O)CCCCC(=O)OCC(C)C,outcome,[15],inactive
same,outcome,[19],inactive
same,outcome,[2],inactive
same,outcome,[16],inactive
same,outcome,[4],inactive
same,outcome,[5],inactive
same,outcome,[6],inactive
same,outcome,[7],inactive
same,outcome,[8],inactive
same,outcome,[9],inactive
same,outcome,[10],inactive
same,outcome,[11],inactive
same,outcome,[12],inactive
same,outcome,[13],inactive
same,outcome,[14],inactive
same,outcome,[17],inactive
CCCCOC(=O)CCCCC(=O)OCCCC,AC50,[1],155 µM (active)
same,outcome,[2],inactive
same,outcome,[16],inactive
same,outcome,[3],inactive
same,outcome,[4],inactive
same,outcome,[5],inactive
same,outcome,[6],inactive
same,outcome,[7],inactive
same,outcome,[8],inactive
same,outcome,[9],inactive
same,outcome,[10],inactive
same,outcome,[11],inactive
same,outcome,[12],inactive
same,outcome,[13],inactive
same,outcome,[14],inactive
same,outcome,[17],inactive
O=C1O[C@H]([C@H](O)CO)C(O)=C1O,outcome,[1],inactive
same,outcome,[16],inactive
same,outcome,[3],inactive
same,outcome,[4],inactive
same,outcome,[5],inactive
same,outcome,[6],inactive
same,outcome,[7],inactive
same,outcome,[9],inactive
same,outcome,[10],inactive
same,outcome,[18],inactive
same,outcome,[11],inactive
same,outcome,[12],inactive
same,outcome,[13],inactive
same,outcome,[14],inactive
Cc1ccc(-c2cc(C(F)(F)F)nn2-c2ccc(S(N)(=O)=O)cc2)cc1,outcome,[1],inactive
same,outcome,[3],inactive
same,outcome,[4],inactive
same,outcome,[5],inactive
same,outcome,[6],inactive
same,outcome,[7],inactive
same,outcome,[8],inactive
same,AC50,[9],5.72 µM (active)
same,outcome,[10],inactive
same,AC50,[11],31.7 µM (active)
same,AC50,[12],24.6 µM (active)
same,AC50,[13],33.9 µM (active)
same,AC50,[14],31 µM (active)
